T cruzi growth-1: T. cruzi intracellular proliferation inhibitors, primary screen, cell-based, beta-gal Tulahuen parasites, NIH3T3 host, luminescence. T. cruzi beta-gal in NIH3T3, GalScreen luminescence, 90 h. inhibition, % at 8.34 µM. hit rate 5.9% among 77,000. AID 624255, 2012;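 active means mean inhibition above about 93%, with at least 55% of replicates each passing it, limit read from the data, passing the limit was not always enough; inconclusive means only one of those two conditions holds; inactive means neither condition holds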
Pf Dd2 inh: P. falciparum Dd2 growth inhibitors, primary screen, SYBR Green fluorescence, single dose replicates; 72 h; active compounds read low; activity change, % at 10 µM; AID 1159554, 2015; hit rate 2.3% among 94,000; in the data active means activity change below about -80%; inconclusive means no clear call, values can overlap the other calls
C diff HTS: C. difficile growth inhibitors, primary screen, HTS; growth activity, negative = inhibition, % at 16 µg/mL (by protocol); Clostridium difficile clinical isolate growth, OD600, 24 h; active compounds read low; AID 1259249, 2017; hit rate 0.25% among 86,000;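 active means mean growth activity at or below -80% and every replicate also at or below -80%; inconclusive means mean at or below -80% but some replicate above -80%; inactive means mean growth activity above -80%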;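 further: 0% = DMSO wells and -100% = levofloxacin 16 µg/mL wells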
T cruzi growth-2: T. cruzi intracellular proliferation inhibitors, confirmation, cell-based, NIH3T3 host, beta-gal parasite, luminescence, cherry-pick; shares compounds with T cruzi growth-1; T. cruzi beta-gal in NIH3T3, GalScreen luminescence, 90 h; inhibition, % at 8.35 µM; hit rate 72% among 5,600;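 active means mean replicate inhibition above about 95% and at least 55% of replicates individually reaching it, limit read from the data; inconclusive means only one of the two criteria is met; inactive means neither criterion is met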
T cruzi growth-3: inhibitors of intracellular T. cruzi replication, confirmation, NIH3T3 host cells, beta-gal parasites, cherry-pick, set 2; shares compounds with T cruzi growth-1; T. cruzi beta-gal in NIH3T3, GalScreen luminescence, 90 h; inhibition, % at 2.09 µM; hit rate 21% among 5,600; AID 651740, 2012;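 active means mean inhibition above about 95%, with at least 55% of replicates also reaching it, limit read from the data; inconclusive means meets just one of the two conditions; inactive means meets neither condition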;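 further: plate controls were neutral control median for no effect and positive control median for full effect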
3T3 cytotox: cytotoxicity in mouse NIH/3T3 fibroblasts, confirmation, cytotoxicity control for T. cruzi proliferation inhibitor project, cell-based, cherry-pick, single point. shares compounds with T cruzi growth-1. cytotoxicity (signal decrease), % at 8.35 µM. hit rate 14% among 5,600. NIH/3T3 viability, CellTiter-Glo ATP luminescence, 90 h;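 active means mean signal decrease across replicates above about 35% based on untreated-well scatter, with enough replicates individually passing, limit read from the data; inconclusive means no rule stated though some were filed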;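 further: 0% = median of neutral control wells and 100% = median of positive control wells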
NIH3T3 tox 2: NIH/3T3 fibroblast cytotoxicity, confirmation, cytotoxicity control, cell-based, cherry-pick, single point, set 2 | hit rate 56% among 5,600 | shares compounds with T cruzi growth-1 | inhibition, % at 24.9 µM | NIH/3T3 viability, CellTiter-Glo ATP luminescence, 90 h;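 active means mean loss of cell viability signal at or above a set limit, and enough replicates individually reaching it; inconclusive means meets only the mean limit or only the replicate share; inactive means meets neither condition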;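 further: 0% = median of neutral control wells and 100% = median of positive control wells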
* marks the source's active call; other numbers are inactive results; ? = inconclusive; nt = no result given. An excerpt weighted towards active compounds, which were near 6.8% of everything screened.

SMILES	T cruzi growth-1	Pf Dd2 inh	C diff HTS	T cruzi growth-2	T cruzi growth-3	3T3 cytotox	NIH3T3 tox 2
C[C@H]1CN([C@@H](C)CO)C(=O)c2cc(-c3ccc(F)cc3)cnc2O[C@H]1CN(C)Cc1ccc(C(=O)O)cc1	21.6	14.6	4.4	nt	nt	nt	nt
C[C@@H]1CN([C@@H](C)CO)C(=O)Cc2cc(NS(=O)(=O)c3ccccc3)ccc2O[C@H]1CN(C)CC1CC1	29.0	-17.5	-4.0	nt	nt	nt	nt
C[C@H](O)C#Cc1ccc([C@@H]2[C@@H](CO)N3CCCCN(C(=O)c4ccc(F)cc4)C[C@@H]23)cc1	40.9	4.8	0.1	nt	nt	nt	nt
Cc1ccc(S(=O)(=O)N(C)C[C@@H]2Oc3ccc(NC(=O)Cc4cn(C)c5ccccc45)cc3CC(=O)N([C@@H](C)CO)C[C@@H]2C)cc1	29.6	-77.0	0.2	nt	nt	nt	nt
C[C@@H]1CN([C@@H](C)CO)C(=O)c2cc(C3=CCCCC3)cnc2O[C@@H]1CN(C)C(=O)Cc1ccccc1	89.4	nt	12.4	nt	nt	nt	nt
COc1cccc(CN2CCCCN3[C@@H](CO)[C@H](c4ccc(C#Cc5cccnc5)cc4)[C@@H]3C2)c1	116.6*	-69.1	21.8	109.4*	44.3	19.0	103.4*
O=C(Nc1ccc(Cl)cc1)N[C@H]1CC[C@@H](CCNC(=O)c2ccccc2F)O[C@@H]1CO	142.0*	-7.8	-5.4	36.2	14.0	-8.7	-18.4
COc1ccc(S(=O)(=O)Nc2ccc3c(c2)C(=O)N([C@@H](C)CO)C[C@@H](C)[C@H](CN(C)Cc2ccncc2)OCCCC[C@H](C)O3)cc1	82.2	-15.6	-4.6	nt	nt	nt	nt
CC(C)CC#Cc1ccc([C@H]2[C@@H](CO)N3CCCCN(C(=O)NC4CCCC4)C[C@@H]23)cc1	118.0*	2.3	-26.7	110.0*	79.0	19.4	103.6*
CN1C(=O)c2cc(NC(=O)c3cccs3)ccc2OC[C@H]2O[C@@H](CC(=O)O)CC[C@@H]21	-19.6	1.5	-4.2	nt	nt	nt	nt
O=C(C[C@H]1CC[C@@H](NC(=O)c2ccccn2)[C@@H](CO)O1)NCc1cccc(F)c1	43.6	5.6	-0.3	nt	nt	nt	nt
Cc1ccc(S(=O)(=O)N(C)C[C@H]2Oc3ccc(NC(=O)Nc4ccc5c(c4)OCO5)cc3C(=O)N([C@H](C)CO)C[C@@H]2C)cc1	35.9	-47.7	1.6	nt	nt	nt	nt
CS(=O)(=O)N1[C@H](C#N)[C@H](c2ccccc2-c2ccccc2)[C@@H]1CO	nt	-26.8	-17.1	nt	nt	nt	nt
O=C(Nc1ccccc1F)N1C[C@H]2[C@@H](c3ccccc31)[C@H](CO)N2C(=O)c1ccc(F)cc1	19.0	-29.0	0.2	nt	nt	nt	nt
Cc1ccc(-c2ccc([C@H]3[C@@H](CO)N4CCCCN(C(=O)Nc5cccc(F)c5)C[C@H]34)cc2)cc1	106.5*	-26.7	-96.3*	109.5*	115.2*	118.6*	104.8*
CC(C)NC(=O)N(C)C[C@H]1Oc2cc(-c3ccncc3)ccc2S(=O)(=O)N([C@H](C)CO)C[C@H]1C	108.9*	-0.2	-0.2	67.5	28.3	3.9	31.6*
C[C@H](CO)N1C[C@H](C)[C@@H](CN(C)C(=O)Cc2ccncc2)Oc2ncc(C#Cc3ccccc3F)cc2C1=O	?	-77.5	-0.1	111.6*	63.2	18.1	?
C[C@@H]1CN([C@@H](C)CO)S(=O)(=O)c2ccc(/C=C/c3ccccc3)cc2O[C@@H]1CN(C)C(=O)Nc1cccc(F)c1	126.6*	-54.1	4.6	100.8*	104.6*	?	29.1*
C[C@@H]1CN([C@@H](C)CO)S(=O)(=O)c2ccc(C#CCC3CCCC3)cc2O[C@@H]1CN(C)C(=O)c1ccccn1	76.8	-60.0	-0.7	nt	nt	nt	nt
O=C(CN1CCOCC1)N1CCCCN2[C@@H](CO)[C@@H](c3ccc(C#Cc4ccccc4F)cc3)[C@@H]2C1	107.1*	6.6	4.0	98.3*	59.8	?	100.5*
COc1ccc(S(=O)(=O)N2CCCCN3[C@H](C2)[C@H](c2ccc(C#CC(C)C)cc2)[C@@H]3CO)cc1	117.8*	-23.8	25.0	107.4*	105.3*	1.1	69.2*
Cc1noc(C)c1NC(=O)N(C)C[C@@H]1Oc2ccc(NS(=O)(=O)c3ccc(F)cc3)cc2C(=O)N([C@@H](C)CO)C[C@H]1C	-10.1	-15.2	1.2	nt	nt	nt	nt
C[C@H](CO)N1C[C@H](C)[C@H](CN(C)C(=O)CN(C)C)Oc2cc(C#Cc3ccccc3)ccc2S1(=O)=O	-18.0	?	14.1	nt	nt	nt	nt
Cc1ccccc1S(=O)(=O)N1CC[C@@H]2[C@H]1c1cc(-c3ccccc3)ccc1N[C@@H]2CO	92.0	29.8	62.3	nt	nt	nt	nt
C[C@@H]1CN([C@@H](C)CO)S(=O)(=O)c2ccc(-c3cncnc3)cc2O[C@H]1CN(C)Cc1ccncc1	72.2	-14.2	0.4	nt	nt	nt	nt
SMILES	T cruzi growth-1	Pf Dd2 inh	C diff HTS	T cruzi growth-2	T cruzi growth-3	3T3 cytotox	NIH3T3 tox 2
O=S(=O)(c1ccccc1F)N1CC[C@@H]2[C@@H](CO)Nc3ccc(-c4ccccc4F)cc3[C@@H]21	53.3	-11.9	-1.0	nt	nt	nt	nt
CC(C)CC#Cc1ccc2c(c1)O[C@H](CN(C)C(=O)Nc1ccccc1F)[C@H](C)CN([C@@H](C)CO)S2(=O)=O	51.3	-26.9	3.8	nt	nt	nt	nt
C[C@@H]1CCCCO[C@@H](CN(C)C(=O)CCC(F)(F)F)[C@@H](C)CN([C@@H](C)CO)C(=O)c2cc(NC(=O)Cc3ccccc3)ccc2O1	-2.3	nt	-6.4	nt	nt	nt	nt
C[C@@H]1CCCCO[C@H](CN(C)C)[C@H](C)CN([C@@H](C)CO)C(=O)c2cc(NS(=O)(=O)c3cccs3)ccc2O1	10.3	26.4	-1.3	nt	nt	nt	nt
COc1ccc(CN(C)C[C@@H]2Oc3c(NC(=O)Nc4ccc(OC)cc4)cccc3C(=O)N([C@H](C)CO)C[C@@H]2C)cc1	-7.2	-5.9	-2.4	nt	nt	nt	nt
C[C@H](CO)N1C[C@H](C)[C@@H](CN(C)C(=O)Nc2ccccc2C(F)(F)F)OCc2ccccc2-c2c(n(C)c3ccccc23)C1=O	nt	-30.4	65.9	nt	nt	nt	nt

From PubChem
